# Measured values reported in PubChem BioAssay AID1745850 (National Center for Advancing Translational Sciences (NCATS), 2022).
# The campaign covered roughly 2,100 compounds. About 260 (12%) were called active. Not shown: some 58% with an inconclusive outcome. The call rests on the fitted dose curve; in most records, active means well fitted cell-killing curve with a large enough effect; inconclusive means small, poorly fitted or top-dose-only effect, or effect the other way; inactive means flat fitted curve, though single readings scatter. The list shows a part of the results.
# Assay: Viability Counterscreen for Confirmatory qHTS for Inhibitors of ATXN expression; further: nearly all actives have a fitted effect of over 50% in size
# Conditions: HEK-293 ATXN2-luc cells viability, CellTiter-Fluor, 24 h; activity change, negative = cytotoxicity: at the top concentration
# Description: PI: Daniel Scoles Ph.D. University of Utah School of Medicine, Salt Lake City, Utah MLPCN Grant: NS073009 Spinocerebellar ataxia type 2 (SCA2) is a multisystem neurodegenerative disease caused by a dominantly acting mutation leading to expansion of a polyQ domain in the ataxin-2 protein (ATXN2). SCA2 patients develop progressive ataxia and later lose function in other neuronal systems. Prominent parkinsonian signs develop in some patients. Like many neurodegenerative disorders, no symptomatic or disease-modifying treatments are known. The primary objective of the proposed research is to identify compounds inhibiting ATXN2 expression and to test them for efficacy in SCA2 mouse models. We have developed a cell-based assay paired with an in vivo mouse model using identical luciferase expression constructs. This approach takes advantage of an ATXN2-luciferase transgene, with the luciferase gene flanked by the upstream and downstream portions of the ATXN2 gene. Here we describe a 5-7 dose quantitative high thoroughput screen (qHTS) for compounds lowering ATXN2 expression. We screened the NIH Molecular Libraries Small Molecule Repository (MLSMR) and NCGC's mechanistically annotated (MIPE) and drug repurposing (NPC) collections of compounds for lowering expression of an ATXN2-luciferase reporter in HEK-293 cells. The assay is a multiplexed cell viability assay to ensure target reduction in the absence of cytotoxicity. Secondary qHTS assays included a CMV-luciferase reporter expressed in HEK-293 cells as well as a biochemical assay using recombinant luciferase to detect inhibitors of the reporter enzyme. Compounds that inhibit ATXN2 expression but is not cytotoxic were selected for confirmatory and secondary screens.
# PROTOCOL TABLE (as described by Inglese J, Shamu CE and Guy RK. 2007) SEQUENCE No. (e.g., 1, 2, 3, etc.); […] (e.g., Cells, Incubation, Reagent, etc.); VALUE; DESCRIPTION. 1; Cells; 4 uL; white, solid bottom, 1536-well Greiner assay plate. 2; Incubation; 2 hr; 37 degree C in 5% humidified CO2. 3; Compounds; 23 nL; Kalypsis pintool (Wako USA) equipped with a 1536-well pin head. 4; Incubation; 24 hr; 37 degree C in 5% humidified CO2. 5; Reagent; 1 uL; Gly-Phe-7-Amino-4-trifluoromethylcoumarin. 6; Incubation; 30 min; 37 degree C in 5% humidified CO2. 7; Detection; Fluorescence; ViewLux plate reader (PerkinElmer). 8; Reagent; 3 uL; SteadyGlo luciferase solution (Promega). 9; Incubation; 5 min; room temperature. 10; Detection; Luminescence; ViewLux plate reader (PerkinElmer). NOTES (numbers refer to Sequence numbers above) 1. S2 cells expressing ATXN2-luciferase reporter were suspended in phenol-red free DMEM and dispensed in assay plates using a Multidrop Combi dispenser (Thermo Fisher Scientific). Wells containing medium only were plated on each plate, and values were used to normalize (100% inhibition) in the luciferase and CellTiter-Fluor assays. 2. Assay plates were incubated. Evaporation was prevented by covering assay plates with metal lids containing holes to allow gas diffusion. 3. Compounds were added in a dose response manner with the final concentrations of 57, 11.4, 2.28, 0.46, 0.091, 0.018, 0.0037 uM. Vehicle-only plates, with DMSO being pin-transferred to columns 5-48, were inserted uniformly at the beginning and the end of each library to monitor and record any shifts in assay performance. 5. 125 uM Gly-Phe-7-Amino-4-trifluoromethylcoumarin (MP Biomedicals) working concentration was used at a final concentration of 25 uM. 7. To assess cell viability; the assay plates were read using the ViewLux high-throughput CCD imager (PerkinElmer), wherein single end-point fluorescence measurement was acquired (excitation 405/10; emission 540/25 nm). 8. Detection reagent SteadyGlo Luciferase (Promega) was added to the assay plate. 10. Luminescence is then measured on the ViewLux imager equipped with a clear emission filter using a 2 sec exposure. […]
# Potency means the concentration at half of the fitted maximal effect.
Structure (SMILES),"activity change, negative = cytotoxicity",Potency
CCN1C(=O)/C(=C/c2nc3ccccc3c(=O)n2-c2ccccc2)c2ccccc21,,25.1 µM (active)
O=C(NN=C1CCCC1)c1cc(-c2ccc(F)cc2)nc2ccccc12,-13.9% [at 57.5 µM] (inactive),
Cn1nccc1C(=O)N1CCCC(C(=O)c2cccc3ccccc23)C1 (centres undefined),-20.1% [at 57.5 µM] (inactive),
Cc1ccc(OCC(=O)c2cc(C)n(Cc3cccs3)c2C)c([N+](=O)[O-])n1,-23.1% [at 57.5 µM] (inactive),
COc1ccc(C2CC(c3ccccc3Cl)=NN2c2ccc(S(N)(=O)=O)cc2)cc1 (centres undefined),1.38% [at 57.5 µM] (inactive),
CCCOc1ccccc1C1NC(=O)NC(C)=C1C(=O)OCc1ccccc1 (centres undefined),-14% (inactive),
COC(=O)c1c(NC(=O)/C=C/C(=O)O)sc(C)c1-c1ccc(C(C)C)cc1,,28.2 µM (active)
COCCNc1nc(-c2cc(C)n(CCc3ccc(OC)cc3)c2C)cs1,-24.1% [at 57.5 µM] (inactive),
N=c1ccn(CC(=O)c2ccc(-c3ccccc3)cc2)cc1,-19.1% (inactive),
FC(F)(F)c1cc(-c2ccccn2)nc2cc(-c3ccccc3)nn12,-8.59% [at 57.5 µM] (inactive),
COc1cc(OC)c(OC)cc1/C=C1\CC(C)C/C(=C\c2cc(OC)c(OC)cc2OC)C1=O (centres undefined),,17.8 µM (active)
O=C(/C=C/c1ccccc1)c1cc(Br)ccc(=O)c1O,,22.4 µM (active)
NNC(=O)c1sc2cc(C(F)(F)F)cnc2c1-c1cccs1,-22.9% [at 57.5 µM] (inactive),
CC(=O)Nc1ccc(CNc2nc3cc(-c4ccccc4C)sc3c(=O)n2C)cc1,-25% [at 57.5 µM] (inactive),
O=C(Nc1ccc[n+](CC(=O)c2cccc3ccccc23)c1)c1ccccc1,,3.16 µM (active)
Cc1ccc(-c2nnc(N3CCC(C)CC3)c3ccccc23)cc1C,-27.5% (inactive),
Cc1ccc(C(=O)CN2C(=O)c3ccccc3S2(=O)=O)cc1,5.17% (inactive),
O=C(CCN1C(=O)C2CC=CCC2C1=O)Nc1nc(-c2ccc(F)c(F)c2)cs1 (centres undefined),-16.4% [at 57.5 µM] (inactive),
NC(=S)N1OC[C@@H]2COc3ccc4ccccc4c3[C@@H]21,-27.5% [at 57.5 µM] (inactive),
CC(=O)Oc1c(Br)cc(N(C(C)=O)S(=O)(=O)c2ccccc2)c2ccccc12,,28.2 µM (active)
Cc1ccc(CN2CCC(c3nc4ccc(Cl)cc4[nH]3)CC2)cc1,-21.1% [at 57.5 µM] (inactive),
CCC(C)Sc1cc(C(F)(F)F)c(C(=O)Nc2ccc(Cl)cc2)cn1 (centres undefined),-28.6% (inactive),
Cc1ccnc(N2C(=O)c3cccc4c([N+](=O)[O-])ccc(c34)C2=O)c1,4.13% [at 57.5 µM] (inactive),
NS(=O)(=O)c1ccc(N2N=C(c3ccc(Br)cc3)CC2c2ccc(F)cc2)cc1 (centres undefined),-21.3% [at 57.5 µM] (inactive),
NNc1ncnc2sc3c(c12)CCC3,-29.5% [at 57.5 µM] (inactive),

Structure (SMILES),"activity change, negative = cytotoxicity",Potency
CCN(CC)c1ccc(/C=C/c2cccc[n+]2C)c(OC)c1,,12.6 µM (active)
Cc1c(CC(=O)NCCCC(=O)O)c(=O)oc2cc3c(cc12)CCC(C)(C)O3,-20.8% [at 57.5 µM] (inactive),
CC(=O)Nc1ccc(NC2=Nc3ccccc3N3C2=Nc2c(c(C)nn2-c2ccccc2)C3c2ccccc2)cc1 (centres undefined),21.2% (inactive),
CCC(C)(C)c1ccc(OCCCC[n+]2ccc(C)cc2)c(C(C)(C)CC)c1,-23.1% (inactive),
COc1cc2[nH]c(=O)n(CCCCCC(=O)N3CC=C(c4ccccc4)CC3)c(=O)c2cc1OC,,3.16 µM (active)
Cc1noc(C)c1CSCC(=O)Nc1nc(-c2ccc(F)c(F)c2)cs1,,28.2 µM (active)
CCc1nc2ccccc2c(C(=O)OCC(=O)Nc2ccc(NC(C)=O)cc2)c1C,-22.7% (inactive),
Cc1ccc(NC(=O)COc2ccc(/C=C3/SC(=Nc4ccccc4)N(Cc4cccnc4)C3=O)cc2)cc1,,20 µM (active)
COc1ccc(C(=O)NCC(=O)N/N=C/c2ccc([N+](=O)[O-])s2)cc1OC,,22.4 µM (active)
CC(C)(C)NCC(=Cc1ccccc1)C(=O)c1ccccc1,,3.55 µM (active)
NS(=O)(=O)c1ccc(CCNC(=O)COC(=O)/C=C/c2cc(Br)ccc2F)cc1,4.96% (inactive),
CN(C)c1ccc2c(c1)OC(N)=C(C#N)C2c1cccc(F)c1 (centres undefined),-25.8% [at 57.5 µM] (inactive),
O=C(CCc1ccccc1)N/N=C/c1cc(Br)ccc1O,-17.3% (inactive),
CC(=O)c1ccc(C(=O)Nc2nnc(-c3ccc(Cl)cc3)o2)cc1,-8.23% (inactive),
CC(C)CC(=O)NC(=S)NNC(=O)c1ccc(NC(=O)C2CCCCC2)cc1,4.48% (inactive),
O=C(CN1c2cccc3cccc(c23)S1(=O)=O)NCc1ccc(Cl)cc1,10.1% (inactive),
CCCc1cc(C(=O)Nc2ccc(C(=O)c3ccc(C)cc3)cc2)n(C)n1,-29% (inactive),
CCC(CC)C(=O)c1c[nH]c(C(=O)NCc2ccccn2)c1,-5.14% [at 57.5 µM] (inactive),
Cc1ccc(S(=O)(=O)N2CCc3ccccc3CC2)cc1,2% (inactive),
CCNc1ccc(Br)cc(C(=O)/C=C/c2ccccc2Cl)c1=O,-23.3% (inactive),
Cc1nc(-c2ccc(Cl)cc2)sc1C(=O)NN,-25.7% [at 57.5 µM] (inactive),
COc1cc(/C=C2\COC/C(=C\c3cc(OC)c(OC)c(OC)c3)C2=O)cc(OC)c1OC,,1.78 µM (active)
CCN(CC)S(=O)(=O)c1ccc(N/N=C/c2cc(OC)ccc2O)nc1,-10.2% (inactive),
CCc1ccc(C(=O)NNC(=O)C2CCN(c3ncnc4sc(C)c(C)c34)CC2)cc1,-21.9% (inactive),
